Test results from PubChem BioAssay AID492990 (National Center for Advancing Translational Sciences (NCATS), 2010).
A number with no mark means an inactive call.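 Rule for the calls: active = clear integrase inhibition at one or more tested doses, judged significant by the depositor; inactive = only baseline response.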

What follows are compounds tested on HIV-1 integrase (assay: Gel-Based Assay for Inhibitors of HIV Integrase: Counterscreen for TDP1). Details: recombinant HIV-1 integrase, 32P DNA gel densitometry; series mostly up to 333 µM; inhibition %, high = inhibition: at the top concentration.
Description: HIV Integrase enables the HIV virus to integrate its genetic material into host cells's DNA. This particular assay was utilized as a counterscreen for inhibitors of human tyrosyl DNA phosphodiesterase I (Tdp1). See probe development summary bioassay AID 485312 for further details on the tdp1 inhibitors project.
HIV-1 integrase catalytic assay was carried out as previously described [Marchand et al. Methods in Enzymology 2001] by mixing 400 nM recombinant integrase with 20 nM [32P] radiolabeled DNA substrate in a buffer containing 50 mM MOPS, pH 7.2, 7.5 mM MgCl2, 14.3 mM 2-mercaptoethanol, and the drug of interest or 10% DMSO. Reactions were incubated at 37 degrees C for 1 h and quenched by the addition of an equal volume of gel loading dye (formamide with 0.25% bromophenol blue, 0.25% xylene cyanol and 5 mM EDTA). Reaction products were separated on a 16% polyacrylamide denaturing sequencing gel. Dried gels were exposed overnight and visualized using a Typhoon 8600 (GE Healthcare, Piscataway, NJ). Densitometry analyses were performed using the ImageQuant software from GE Healthcare.

| SMILES | inhibition %, high = inhibition [%] |
| --- | --- |
| O=c1c2ccccc2nc2sc(Nc3ccc4c(c3)CCC4)nn12 | 0.1 |
| O=c1c2ccc(Br)cc2nc2sc(Nc3ccc4c(c3)CCC4)nn12 | 0.7 |
